Assay results taken from PubChem BioAssay.
Inconclusive results are not listed. Active and inactive are the calls of the source.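 How the source made its calls, unless noted: active means viability at or below 30% in both replicate assays; inconclusive means viability at or below 30% in just one of the two assays; inactive means the rest.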

Key:
[1] = reducers of endogenous Her2 protein level, primary screen, SKBR3 breast tumor cells, AlphaScreen, ATP viability (AID 461;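 active means Her2 level under about 52% in both replicate screens, with viability over 70% of control, limit read from the data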;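 on Her2 level: lower value means less Her2 protein in the cells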;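 on viability: percent of carrier control wells set as 100% viability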); conditions: 18-24 h, measured here: SKBR3 viability, ATP luminescence, at 10 µM
[2] = molecular target: Receptor tyrosine-protein kinase erbB-2 (Homo sapiens) (UniProt P04626); assay: as above; conditions: 18-24 h, at 10 µM, stronger effect = lower value
Sequence of Receptor tyrosine-protein kinase erbB-2 (Homo sapiens) (P04626 whole entry, looked up): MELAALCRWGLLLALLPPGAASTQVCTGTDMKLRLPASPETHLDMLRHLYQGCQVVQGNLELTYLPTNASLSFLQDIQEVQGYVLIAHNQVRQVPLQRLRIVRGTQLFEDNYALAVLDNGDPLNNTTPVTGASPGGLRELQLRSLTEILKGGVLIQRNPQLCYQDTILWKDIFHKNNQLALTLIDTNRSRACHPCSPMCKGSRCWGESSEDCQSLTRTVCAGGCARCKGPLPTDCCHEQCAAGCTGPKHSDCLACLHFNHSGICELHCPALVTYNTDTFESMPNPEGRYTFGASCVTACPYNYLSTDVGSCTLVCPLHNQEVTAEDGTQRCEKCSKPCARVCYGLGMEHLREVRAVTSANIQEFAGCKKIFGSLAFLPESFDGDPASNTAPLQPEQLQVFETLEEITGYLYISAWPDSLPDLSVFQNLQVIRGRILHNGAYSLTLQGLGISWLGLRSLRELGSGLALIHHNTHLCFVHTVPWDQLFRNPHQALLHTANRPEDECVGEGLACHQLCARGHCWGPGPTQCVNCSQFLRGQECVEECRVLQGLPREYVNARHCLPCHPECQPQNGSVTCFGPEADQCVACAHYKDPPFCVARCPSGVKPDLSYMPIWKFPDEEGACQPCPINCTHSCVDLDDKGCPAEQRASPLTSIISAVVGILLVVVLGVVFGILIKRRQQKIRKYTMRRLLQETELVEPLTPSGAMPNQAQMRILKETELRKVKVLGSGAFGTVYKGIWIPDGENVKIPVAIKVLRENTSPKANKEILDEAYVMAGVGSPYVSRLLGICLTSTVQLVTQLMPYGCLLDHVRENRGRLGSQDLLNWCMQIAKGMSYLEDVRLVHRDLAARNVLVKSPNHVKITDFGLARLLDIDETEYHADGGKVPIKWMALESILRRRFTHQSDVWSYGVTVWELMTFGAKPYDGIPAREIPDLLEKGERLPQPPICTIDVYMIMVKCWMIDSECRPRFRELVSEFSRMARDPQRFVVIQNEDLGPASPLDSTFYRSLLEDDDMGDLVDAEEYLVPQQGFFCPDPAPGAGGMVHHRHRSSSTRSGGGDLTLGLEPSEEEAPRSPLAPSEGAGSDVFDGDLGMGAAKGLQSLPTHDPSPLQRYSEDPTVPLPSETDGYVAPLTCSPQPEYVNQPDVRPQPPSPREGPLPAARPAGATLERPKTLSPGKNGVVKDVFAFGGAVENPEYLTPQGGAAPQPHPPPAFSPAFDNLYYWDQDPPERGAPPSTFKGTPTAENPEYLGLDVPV

[3] = SK-BR-3 cell growth inhibitors, pilot screen, 24 h, human (AID 572;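 active means viability at or below 10% of carrier control in both of two separate runs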;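 further: compound exposure lasted between 18 and 24 h rather than exactly 24 h; 100% = carrier-treated control wells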); conditions: SK-BR-3 viability, CellTiter-Glo luminescence, at 10 µM, stronger effect = lower value
[4] = HUVEC growth inhibition – cell-based, human, primary screen (AID 575); conditions: HUVEC proliferation, CellTiter-Glo luminescence, 72 h; at 10 µM; stronger effect = lower value;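 further: 100% = median of untreated cell wells with 0.1% DMSO on each plate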
[5] = growth inhibitors of H69AR lung tumor, primary screen, human, duplicate replicates (AID 580;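 active means viability at or under a set limit in both replicates, limit being median viability minus 3 SD, cut at about 48% in these data, passing the limit was not always enough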;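 further: 100% = mean luminescence of untreated wells and 0% = no signal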); conditions: H69AR lung tumor cells viability, ATP luminescence, 72 h; at 10 µM; stronger effect = lower value
[6] = reversal of MRP1-mediated doxorubicin resistance, pilot screen, H69AR cells, doxorubicin co-treatment (AID 601;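 active means viability loss from added drug above about 55%, and viability with drug at most 40%, in both replicates, limit read from the data, passing the limit was not always enough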); conditions: CellTiter-Glo, 72 h, at 10 µM; for differential viability (reversal): stronger effect = higher value
[7] = 384-well plate pilot, post-Golgi transport modulator project, inhibition of yeast transport mutant growth (AID 636; in the data active means inhibition above about 31%); conditions: absorbance 615 nm, about 18 h, stronger effect = higher value
[8] = growth suppression of yeast trafficking mutant, preliminary HTS, modulators of trafficking downstream of Golgi apparatus project, 1536-format plate, OD 615 nm (AID 637; in the data active means inhibition above about 30%); conditions: yeast transport mutant growth, absorbance 615 nm, 18 h; stronger effect = higher value
[9] = Restrictive medium S. cerevisiae growth inhibition, OD615, pilot screen of yeast lifespan reduction project, restrictive growth control (AID 706;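 active means growth inhibition above a set limit, 3 SD over mean compound inhibition, in both replicates, cut at about 43% in these data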;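 further: modified DeaD lifespan yeast strain shifted to restrictive glucose medium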); conditions: OD615, 48 h, at 10 µM, stronger effect = higher value
[10] = viability gain of MRP-1-high H69AR cells under doxorubicin, pilot screen, MRP-1 activator project, CellTiter-Glo, duplicate (AID 807;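 active means viability increase at or above a cutoff of the median across tested compounds plus 3 SD, cut at about 8.5% in these data, passing the limit was not always enough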;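 further: compound pretreatment 18-22 h then 72 h combined with doxorubicin; 0% = doxorubicin alone and 100% = vehicle without doxorubicin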); conditions: H69AR viability with doxorubicin, CellTiter-Glo luminescence; at 10 µM; stronger effect = higher value
[11] = growth suppression of beta-catenin knockout HCT116, pilot screen, human colon tumor cells (AID 823;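 active means cell viability at or below a set limit in both duplicate runs, the limit being the all-compound median minus 4 SD, cut at about 23% in these data, passing the limit was not always enough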;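 further: 0% = wells killed by 20 µM Hyamine and 100% = untreated DMSO cell wells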); conditions: CellTiter-Glo, 60 h, at 10 µM, stronger effect = lower value
[12] = growth suppression of PTEN-deleted HCT116, pilot screen, cell-based, HCT116 clonal line, CellTiter-Glo (AID 824;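 active means viability at or below 27.92% in each of two runs, the all-compound median minus 4 SD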;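 further: 0% = 20 µM Hyamine control and 100% = vehicle cell control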); conditions: 60 h, at 10 µM, stronger effect = lower value
[13] = inhibitors of the yeast RAM network, pilot screen, dse1pr::URA3 reporter, 5-FOA selection (AID 869;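 active means inhibition over a set limit, the all-compound mean plus 3 SD, in both replicate runs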;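 further: 0% = DMSO wells with no growth and 100% = 10 µM 1-NA-PP1 with full growth; RAM network block rescues cells from 5-FOA so hits raise OD615 growth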); conditions: S. cerevisiae dse1pr::URA3 5-FOA growth, OD615, 2 d; at 10 µM; stronger effect = higher value; strain carries analog-sensitive mutant Cbk1 kinase
[14] = OD615 S. cerevisiae growth inhibition, permissive medium, pilot counter-assay, permissive growth control for S. cerevisiae lifespan shortening project (AID 705;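 active means growth inhibition above 25% in both replicates, a cutoff set 3 SD above the mean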); conditions: OD615, 24 h, at 10 µM, stronger effect = higher value
[15] = H69AR cells + 2 uM doxorubicin, measured here: viability with 2 uM doxorubicin, stronger effect = lower value
[16] = H69AR cells, compound alone cytotoxicity

Row | SMILES | viability [1] | Her2 level [2] | viability [3] | viability [4] | viability [5] | differential viability (reversal) ([6]; H69AR cells + 2 uM doxorubicin) | viability [6, 15] | viability [6, 16] | inhibition [7] | inhibition [8] | growth inhibition [9] | viability increase [10] | viability [11] | viability [12] | inhibition [13] | growth inhibition [14]
1 | O=C(c1ccc(Br)o1)N1CCN(c2ccc3nnc(-c4ccccc4)n3n2)CC1 | 113% | 78% (inactive) | 113% (inactive) | 56.6% (inactive) | 75.8% (inactive) | 38.7% (inactive) | 37.1% | 75.8% | 2.82% (inactive) | -0.67% (inactive) | 45.7% (active) | -1.47% (inactive) | 45% (inactive) | 38.8% (inactive) | 1.29% (inactive) | 
2 | Cn1c(=N)c(S(=O)(=O)c2ccccc2)cc2c(=O)n3ccccc3nc21 | 83.5% | 108% (inactive) | 83.5% (inactive) | 83% (inactive) | 75% (inactive) |  |  |  | 3.87% (inactive) | 31.8% (active) |  |  |  |  |  | 
3 | OC(CN1CCN(c2ccccc2)CC1)c1ccc2c(c1)CCN2 (configuration not stated) | 87.5% | 110% (inactive) | 87.5% (inactive) | 95.3% (inactive) | 69.5% (inactive) | -26% (inactive) | 95.5% | 69.5% | -2.4% (inactive) | 3.33% (inactive) | -5.32% (inactive) | -6.11% (inactive) | 83.9% (inactive) | 84.4% (inactive) | 0.78% (inactive) | -10.4% (inactive)
4 | CC[C@]1(O)C[C@@H]2CN(CCc3c([nH]c4ccccc34)[C@@](C(=O)OC)(c3cc4c(cc3OC)N(C)[C@H]3[C@@](O)(C(=O)OC)[C@H](OC(C)=O)[C@]5(CC)C=CCN6CC[C@]43[C@@H]65)C2)C1 | 108% | 78.5% (inactive) | 108% (inactive) | 10.5% (active) |  | -38.2% (inactive) | 55.7% | 17.5% |  |  |  |  |  |  |  | 
5 | CC(NC(=O)c1cn(C)c2ccc(S(=O)(=O)N3CCCC3)cc2c1=O)c1ccc2c(c1)OCCO2 (configuration not stated) | 89% | 78.5% (inactive) | 89% (inactive) | 85.6% (inactive) | 77.8% (inactive) | 33.8% (inactive) | 44% | 77.8% | -6.22% (inactive) | 4.75% (inactive) | -24.8% (inactive) | -4.7% (inactive) | 75.5% (inactive) | 76% (inactive) | 2.6% (inactive) | -9.02% (inactive)
6 | COc1ccc(-c2nc(CS(=O)CC(=O)N3CCCC3)c(C)o2)cc1 (configuration not stated) | 92.5% | 91% (inactive) | 92.5% (inactive) | 80.8% (inactive) | 83.9% (inactive) | 2.07% (inactive) | 81.8% | 83.9% | -2.67% (inactive) | 3.77% (inactive) | 5.46% (inactive) | -2.14% (inactive) | 91.8% (inactive) | 90.7% (inactive) | 2.27% (inactive) | -4.09% (inactive)
